Screening data (PubChem)
Sampled rows, rich in hits. Any-hit rate of the full collection: about 2.1%.
HNF4A DNA FP – change in binding of human HNF4 alpha to DNA. actives 0.3% (n = 360,000). HNF4a-FITC DNA binding, fluorescence polarization, 1 h. P41235. activity change, % at 10 µM; in the data active = activity change above about 30%, passing the limit was not always enough
Rpn11 block – inhibitors of human proteasome Rpn11. O00487. human 26S proteasome, Ub4-pepOG fluorescence polarization; 20S core pre-blocked with epoxomicin. inhibition, % at 20 µM. actives 0.59% (n = 360,000). AID 588493;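 active = inhibition at 20 µM, scaled to each plate's controls, above about 33%, limit read from the data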
TPT1 inhibitor – blocks Candida albicans tRNA 2'-phosphotransferase. AID 1962. actives 0.81% (n = 300,000). recombinant caTPT1, FP RNA substrate dephosphorylation. inhibition, % at 5 µM;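 active = inhibition above the mean of all tested compounds plus 3 SD, set per screening campaign, cut at about 24% in these data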
Myeloid diff 2 – compounds promoting myeloid differentiation | actives 1% (n = 360,000) | ER-HoxA9 myeloid progenitors, lysozyme-GFP differentiation, flow cytometry | calls only at 10 µM | AID 624256;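 active = normalized GFP-positive differentiation at or above the plate's own cutoff, the solvent-only control mean plus 3 SD; inconclusive = no clear call, values can overlap the other calls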;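 note: cells exposed to compound for four days before flow analysis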
caTPT1 confirm – confirmation of Candida albicans TPT1 inhibitors; shares compounds with TPT1 inhibitor; recombinant caTPT1, fluorescence polarization, RNase T1 coupled; inhibition, % at 5 µM; actives 74% (n = 2,400); AID 2149;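 active = inhibition above the primary screen limit, the mean inhibition of all tested compounds plus 3 SD, cut at about 25% in these data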
RNase T1 inh – counter-screen for TPT1 inhibitors: inhibitors of Aspergillus oryzae RNase T1; shares compounds with TPT1 inhibitor; RNase T1 cleavage, fluorescence polarization, 1536-well; inhibition, % at 5 µM; actives 83% (n = 2,400); AID 2153;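 active = inhibition above the solvent-only control well mean plus 3 SD, limit set per screening run, cut at about 23% in these data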;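 note: inhibitors block cleavage so intact labeled substrate keeps polarization high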
Rpn11 confirm – Rpn11 inhibition confirmation, single concentration; actives 29% (n = 1,900); shares compounds with Rpn11 block; inhibition, % at 20 µM; purified human 26S proteasome, Ub4-pepOG fluorescence polarization; proteasome pretreated with epoxomicin; AID 602318
MMP-2 inh – blocks human MMP-2, flagging nonselective RPN11 hits; shares compounds with Rpn11 block; AID 602330; recombinant MMP-2, FRET peptide cleavage fluorescence; actives 4% (n = 1,900); inhibition, % at 20 µM;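 note: human MMP-2 activated beforehand with APMA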
Target sequence (P08253 whole entry, looked up): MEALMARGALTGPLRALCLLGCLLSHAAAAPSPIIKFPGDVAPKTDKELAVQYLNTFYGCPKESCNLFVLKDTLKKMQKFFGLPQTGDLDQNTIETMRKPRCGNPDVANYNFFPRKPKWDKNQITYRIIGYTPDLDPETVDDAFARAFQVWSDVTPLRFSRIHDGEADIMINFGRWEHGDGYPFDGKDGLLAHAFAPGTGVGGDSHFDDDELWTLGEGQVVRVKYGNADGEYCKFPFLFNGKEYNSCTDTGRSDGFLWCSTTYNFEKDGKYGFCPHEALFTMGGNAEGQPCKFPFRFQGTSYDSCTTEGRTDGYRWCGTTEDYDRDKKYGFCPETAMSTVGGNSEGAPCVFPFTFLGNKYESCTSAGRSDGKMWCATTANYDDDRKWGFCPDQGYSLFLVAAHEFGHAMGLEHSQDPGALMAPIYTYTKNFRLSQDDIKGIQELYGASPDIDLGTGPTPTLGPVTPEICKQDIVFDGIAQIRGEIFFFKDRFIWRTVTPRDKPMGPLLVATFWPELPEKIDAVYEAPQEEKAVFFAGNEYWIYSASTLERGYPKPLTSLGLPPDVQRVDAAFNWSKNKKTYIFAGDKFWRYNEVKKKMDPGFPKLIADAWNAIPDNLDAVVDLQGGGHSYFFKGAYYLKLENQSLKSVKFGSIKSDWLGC
Thrombin inh – blocks bovine thrombin, flagging nonselective RPN11 hits | actives 13% (n = 1,900) | shares compounds with Rpn11 block | inhibition, % at 20 µM | bovine thrombin cleavage of Ub4-pepOG, fluorescence polarization | AID 602333;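 active = mean inhibition at least 40% at 20 µM, or signal 3 deviations below plate average, so some actives read negative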
Myeloid diff – compounds promoting myeloid differentiation | actives 2% (n = 2,300) | shares compounds with Myeloid diff 2 | AID 651706 | ER-HoxA9 myeloid progenitors, GFP/Mac1 double-positive flow | calls only;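 active = share of green or green-and-red cells above 9 and 9% in run 1 or 4 and 3% in run 2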
GFP autofluor – counter-screen for myeloid differentiation promoters: compound fluorescence; shares compounds with Myeloid diff 2; ER-HoxA9 myeloid progenitors, no estrogen, GFP autofluorescence flow cytometry; vehicle wells 0%, positive control 100%; fluorescence response, % (test concentration not listed); actives 7.4% (n = 2,300); AID 651707;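 active = over 5% cells positive for green fluorescent reporter, or over 2% positive for both it and APC stain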
HNF4a DNA conf – change in binding of human HNF4 alpha to DNA, retest; HNF4A-FITC DNA binding, fluorescence polarization, 1 h; AID 1224897; shares compounds with HNF4A DNA FP; activity change, % at 12.5 µM; actives 99% (n = 210); call rule not given here
Large screens that a line does not name were inactive (follow-up assays come after a bar, where shown); ! = a repeat was not active. Cut-off read from the data, not from the text of the source, unless noted: active = inhibition above about 40%; inactive = the rest.

C=CCn1c(O)c(C=Nc2ccc(N(CC)CC)cc2)c(=O)[nH]c1=O	none
N#CC(C#N)=Cc1ccc(-c2ccccc2F)o1	none
O=c1[nH]c(O)c(N=Nc2ccc3c(c2)OCCO3)c(=O)[nH]1	Rpn11 block 55 | Rpn11 confirm inactive | MMP-2 inh inactive | Thrombin inh inactive
CC1CC2(C)C(CCC3C2CCC2(C)C(OP(=O)(N4CC4)N4CC4)CCC32)CC1=O (centres undefined)	none (no result: TPT1 inhibitor)
O=C1NC(=O)N(c2ccccc2)C(=O)/C1=C\C=C\c1ccccc1	none
CNC(=O)Oc1ccc2c(c1)C(=O)c1ccccc1CO2	Rpn11 block 100, Myeloid diff 2 active | Rpn11 confirm inactive | MMP-2 inh inactive | Thrombin inh inactive
CC(C)c1ccc(N2C(=O)CC(=O)NC2=O)cc1	Rpn11 block 37 | Rpn11 confirm inactive | MMP-2 inh inactive | Thrombin inh inactive
Cc1ccc(-n2c(O)c(C=Nc3ccccc3N)c(=O)[nH]c2=O)cc1C	none
O=C1NC(=O)N(Cc2ccccc2Cl)C(=O)/C1=C/N1CCOCC1	HNF4A DNA FP 37, TPT1 inhibitor 40 (not shown: Rpn11 block) | caTPT1 confirm 47 | RNase T1 inh 60 | Myeloid diff inactive | GFP autofluor inactive | HNF4a DNA conf 54
C=C1C(=O)OC2CC3(C)OC3C3OC3C3=CC(OC3=O)C12 (centres undefined)	none (no result: TPT1 inhibitor)
O=C(N/N=C/c1c(O)n(C2CCCCC2)c(=S)[nH]c1=O)c1ccccc1	Rpn11 block 46, Myeloid diff 2 inconclusive | Rpn11 confirm 50 | MMP-2 inh inactive | Thrombin inh inactive
O=C(N/N=C/c1c(O)n(CCc2ccccc2)c(=O)[nH]c1=O)c1ccccc1	Rpn11 block 45 | Rpn11 confirm inactive | MMP-2 inh inactive | Thrombin inh inactive
CCc1ccccc1N1C(=O)CC(=O)NC1=O	Rpn11 block 28 | Rpn11 confirm inactive | MMP-2 inh inactive | Thrombin inh inactive
COC(=O)C1=C(C(=O)OC)C2OC1c1cc3ccccc3cc12	Myeloid diff 2 inconclusive (no result: TPT1 inhibitor)
COc1ccc(/C=C/C(=O)c2c(O)n(CCC3=CCCCC3)c(=O)[nH]c2=O)cc1OC	Rpn11 block 44 | Rpn11 confirm active | MMP-2 inh inactive | Thrombin inh active
COc1ccc(C(c2ccc(OC)cc2)C(Cl)(Cl)Cl)cc1	none (no result: TPT1 inhibitor)
CC(C)c1ccc(-n2c(O)c(/C=N/NC(=O)c3ccccc3O)c(=O)[nH]c2=S)cc1	Rpn11 block 48 | Rpn11 confirm 53 | MMP-2 inh inactive | Thrombin inh inactive
O=C(N/N=C/c1c(O)n(C2CCCCC2)c(=S)[nH]c1=O)c1ccccc1O	Rpn11 block 49 | Rpn11 confirm 53 | MMP-2 inh inactive | Thrombin inh inactive
C[C@]12CC[C@@H](O)CC1=CC(=O)C1C2CC[C@]2(C)C(=O)[C@H](O)CC12 (some centres undefined)	none (no result: TPT1 inhibitor)
O=c1c2ccccc2nc(-c2ccco2)n1-c1nccs1	Rpn11 block 50 | Rpn11 confirm inactive | MMP-2 inh inactive | Thrombin inh inactive
O=c1[nH]c(=S)n(Cc2ccc(F)cc2)c(O)c1/C=N/N1CCCCCC1	Rpn11 block 57 | Rpn11 confirm inactive | MMP-2 inh inactive | Thrombin inh inactive
O=C1NCN(c2ccccc2)C12CCN(C(c1nnnn1C1CCCCC1)C1CC1)CC2 (centres undefined)	none (no result: TPT1 inhibitor)
O=c1[nH]c(=S)n(Cc2ccc(F)cc2)c(O)c1C=NCc1ccc2c(c1)OCO2	Rpn11 block 32 | Rpn11 confirm inactive | MMP-2 inh inactive | Thrombin inh inactive
CCCCn1nnnc1C(CCSC)N1CCC2(CC1)C(=O)NCN2c1ccccc1 (centres undefined)	none (no result: TPT1 inhibitor)
CCCCN1C(=O)/C(=C/C=C/c2ccco2)C(=O)NC1=S	HNF4A DNA FP 38, Rpn11 block 146 (no result: TPT1 inhibitor) | Rpn11 confirm 155 | MMP-2 inh 47 | Thrombin inh 143
CCOc1ccccc1CN1C2CCC1CC(c1ccc(C)cc1)C2 (centres undefined)	none
O=c1[nH]c2ccccc2n1C1CCN(C(CCc2ccccc2)c2nnnn2C2CCCC2)CC1 (centres undefined)	none (no result: TPT1 inhibitor)
COc1ccc(CCn2c(O)c(C=Nc3ccc(NC(C)=O)cc3)c(=O)[nH]c2=O)cc1OC	Rpn11 block 46 | Rpn11 confirm inactive | MMP-2 inh inactive | Thrombin inh inactive
CC(C)c1ccc(-n2c(O)c(/C=N/NC(=O)c3ccncc3)c(=O)[nH]c2=O)cc1	none
COc1ccc2c3c([nH]c2c1)C(C)NCC3 (centres undefined)	HNF4A DNA FP 42, Rpn11 block 78, TPT1 inhibitor 27, Myeloid diff 2 active | caTPT1 confirm inactive | RNase T1 inh inactive | Rpn11 confirm 58 | MMP-2 inh inactive | Thrombin inh 48 | HNF4a DNA conf 55
Cc1ccc(N2C(=O)NC(=O)/C(=C/c3ccoc3)C2=O)cc1	Rpn11 block 150 (no result: TPT1 inhibitor) | Rpn11 confirm 144 | MMP-2 inh inactive | Thrombin inh inactive
NC(=S)/N=C/c1c(O)[nH]c(=O)[nH]c1=O	none
CCN(CC)P(=O)(NC(=O)C(Cl)(Cl)Cl)N(CC)CC.[Cl-].[Cl-].[Cl-].[Nd+3]	HNF4A DNA FP 53!, Rpn11 block 63 | Rpn11 confirm inactive | MMP-2 inh inactive | Thrombin inh inactive
O=c1[nH]c(=O)n(-c2ccc(F)cc2)c(O)c1C=Nc1ccccc1N1CCCC1	HNF4A DNA FP 58, Rpn11 block 61 | Rpn11 confirm inactive | MMP-2 inh inactive | Thrombin inh inactive
O=C1NC(=S)NC(=O)C1=Cc1cccc2cc3ccccc3cc12	none (no result: TPT1 inhibitor)
O=c1[nH]c(O)c(N=Nc2ccc(S(=O)(=O)N3CCOCC3)cc2)c(=O)[nH]1	none
O=C1NC(=O)N(c2ccc(F)cc2)C(=O)/C1=C/c1ccsc1	none
